Experimental data from PubChem BioAssay (NCI).
This is part of a sample that, as a whole, favours compounds with a hit. Of some 83,000 tested, about 20% had one in any assay.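 Results are percent growth after 48 hours of single-concentration exposure. 100 means growth as in untreated cells, lower positive values show inhibition; negative values down to -100 show cell death.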 Unmarked numbers belong to inactive results. Activity calls are given as the source filed them. How the source made its calls: active means growth percent below 10; inactive means the rest.

Key:
Assay in all cases: NCI-60 one-dose screen, 48 h (100 = growth as untreated, 0 = no growth, -100 = all killed)
Conditions in all cases: 10 µM unless noted
T-47D breast = test system: T-47D breast
BT-549 breast = test system: BT-549 breast
SW-620 colon = test system: SW-620 colon
MCF7 breast = test system: MCF7 breast
HCT-116 colon = test system: HCT-116 colon
HCC-2998 colon = test system: HCC-2998 colon
KM12 colon = test system: KM12 colon
MDA-MB-435 melanoma = test system: MDA-MB-435 melanoma

SMILES | growth (T-47D breast) | growth (BT-549 breast) | growth (SW-620 colon) | growth (MCF7 breast) | growth (HCT-116 colon) | growth (HCC-2998 colon) | growth (KM12 colon) | growth (MDA-MB-435 melanoma)
Cc1ccc(C(CC(=O)O)c2c(C)[nH][nH]c2=O)cc1 (stereo not given) | 86.6% | 103% | 108% | 100% | 107% | 108% | 101% | 
COC(=O)Nc1ccc(-c2nc(-c3cccc(OC)c3)c(-c3ccnc(Br)c3)[nH]2)cc1 | 22.2% | 72.7% | 74.5% | 33.1% | 54.2% | 71.5% | 48% | 
CCOC(=O)c1sc2ncc(-c3ccc(OC)cc3)n2c1C | 93.6% | 102% | 94.1% | 89.9% | 92.4% | 105% | 101% | 
COc1cccc(-c2nc(-c3ccc(NC(=O)c4ccccc4)cc3)[nH]c2-c2ccnc(Br)c2)c1 | 14.7% | 47.1% | 30.8% | 14.7% | 30.7% | 31.1% | 20% | 
Cc1cccc2c3c(sc12)C(c1ccc(Cl)cc1)C(C#N)=C(N)O3 (stereo not given) | 45.9% | 17.9% | 26.9% | 9.7% (active) | 14.2% | 18.3% | 9.62% (active) | 
CCOC(=O)c1sc2ncc(-c3ccc(C)cc3)n2c1C | 89% | 107% | 93.4% | 86.7% | 93% | 93.3% | 86.6% | 
CC1=C(C)C(=O)C(Nc2cccc(C(=O)OC(C)(C)C)c2)=C(Br)C1=O | -0.52% (active) | 92.9% | 91.3% | 27.1% | 62.3% | 100% | 99.9% | 
CCOC(=O)Nc1ccc(-c2nc(-c3cccc(OC)c3)c(-c3ccnc(Br)c3)[nH]2)cc1 | 13% | 56.1% | 46.9% | 17.3% | 25.4% | 40.9% | 24.7% | 
Cc1ccc2c(n1)C(=O)C(Cl)=C(Nc1ccccc1C(C)C)C2=O | 52.7% | 74.9% | 48.2% | 21.1% | 25.1% | 113% | 88% | 
CNCCCNc1nc2ccccc2c2c(=O)c3cc(OC)ccc3sc12 | 81.7% |  | -50.3% (active) | 59.4% | 10.3% | -71% (active) | 35.3% | 37.3%
CN1CCN(CC(=O)N2c3cccc4cccc(c34)N(C(=O)CN3CCN(C)CC3)C2c2cn(-c3ccccc3)nc2-c2cccc([N+](=O)[O-])c2)CC1 | -75.8% (active) |  | -26.4% (active) | -71.1% (active) | -58.2% (active) | -52.9% (active) | 26% | -42.6% (active)
C[C@]12CC[C@@H]3c4cc(OC(F)F)c(OS(N)(=O)=O)cc4CC[C@H]3[C@@H]1CC[C@@H]2O | 43.7% |  | 28.1% | 22.1% | 21.3% | 16.2% | 12.2% | -70.8% (active)
COC1=C(C)C(=O)c2c(c(CCCl)c3n2CCC3OC(C)=O)C1=O (stereo not given) | 60.6% |  | 3.87% (active) | -39.9% (active) | -19.7% (active) | -48.1% (active) | -18.6% (active) | -58% (active)
CN(C)CCN1CCN(c2ncccc2C2Nc3ccccc3-n3cccc32)CC1 (stereo not given) | 90.1% |  | 97.8% | 101% | 105% | 114% | 105% | 101%
COc1ccc(-c2c(C(=O)NS(C)(=O)=O)n(Cc3cccc(C(F)(F)F)c3)c3ccccc23)cc1 | 87.7% |  | 95.4% | 91.4% | 84.5% | 108% | 92.8% | 97.3%
Cc1ccc(NC2=C(Cl)C(=O)c3nc(C)ccc3C2=O)cc1 | -47.5% (active) |  | -30.7% (active) | -66.1% (active) | -39.5% (active) | 4.99% (active) | 36.6% | 
COc1ccc(C(=O)/C=C/c2sc(Cl)nc2Cl)cc1 | 59% |  | 18.6% | -7.05% (active) | 17.7% | -36% (active) | 39% | 15.7%
CCCCCCN1C(=O)/C(=c2\sc3n(c2=O)C2C(NN=3)N(CC)C(=O)N2CC)c2ccccc21 (stereo not given) | 16.2% |  | -38.3% (active) | -10.4% (active) | -37.3% (active) | 83.5% | 16.6% | -49.2% (active)
CCN(CC)CCNc1nc2ccccc2c2c(=O)c3cc(Cl)ccc3sc12 | 60.4% |  | 17.2% | 52.3% | 20.5% | 14.2% | 26.5% | 15.6%
COc1cc(C(=O)/C=C/c2c(Cl)nc3sccn23)cc(OC)c1OC | 81.3% |  | 65.8% | 54.8% | 52.3% | 104% | 56.7% | 72.5%
O=c1c2cc(F)ccc2sc2c(NCCN3CCOCC3)nc3ccccc3c12 | 84.9% |  |  | 76.9% | 46.9% | 59% | 26% | 61.2%
COC1=C(C)C(=O)c2c(c(CCCl)c3n2CCC3O)C1=O (stereo not given) | 81.2% |  | 8.6% (active) | -14.2% (active) | 9.41% (active) | -39.1% (active) | 0.859% (active) | -72.7% (active)
Cc1ccc(C(C)C)cc1C(=O)C[n+]1ccccc1 | 88.7% |  | 106% | 87.1% | 79% | 107% | 101% | 101%
O=C(COc1ccc(/C=C2\Cc3ccc(Cl)cc3C2=O)cc1)Nc1nc2ccccc2s1 | 101% |  | 112% | 103% | 102% | 115% | 117% | 113%

SMILES | growth (T-47D breast) | growth (BT-549 breast) | growth (SW-620 colon) | growth (MCF7 breast) | growth (HCT-116 colon) | growth (HCC-2998 colon) | growth (KM12 colon) | growth (MDA-MB-435 melanoma)
Cc1nc(S(=O)(=O)c2ccccc2)c(S(=O)(=O)Cc2ccc([N+](=O)[O-])cc2)o1 | 77% |  | 90.9% | 74.2% | 86.6% | 97.7% | 106% | 101%
COc1ccc2c(c1OC)C(=O)O[C@H]2[C@H]1c2c(cc3c(c2OC)OCO3)CCN1C | 109% |  | 92.1% | 93.9% | 92.6% | 96.6% | 95.2% | 54.1%
S=C(c1cccs1)N1CCN(c2cccc(Cl)c2)CC1 | 82.6% |  | 103% | 96.9% | 83.9% | 110% | 102% | 108%
COc1cc(Nc2cn[nH]c2-c2ccc(Cl)cc2)cc(OC)c1OC | 23.4% |  | 19.3% | 20.7% | 20.7% | -28.5% (active) | 20.2% | -37.1% (active)
Cc1cccc(NCc2cn(-c3ccc(C(=O)O)cc3)nc2-c2ccc(C(=O)O)cc2)n1 | 100% |  | 99.9% | 97.4% | 107% | 112% | 102% | 101%
CN(C)CCCNc1nc2ccccc2c2c(=O)c3cc(F)ccc3sc12 | 43.1% |  | -51.4% (active) | 18.5% | -47% (active) | -80.4% (active) | 3.81% (active) | -79.7% (active)
CC(=O)c1ccc(Nc2nc(C(C)=O)c(C)s2)cc1 | 92.4% |  | 96.2% | 83.6% | 104% | 98.3% | 98.5% | 100%
C=C1CC[C@@]2(C#N)[C@H]3[C@H](CC[C@@H]2C)[C@@H](C)C[C@@H](CC(C)(C)C#N)[C@H]13 | 21.5% |  | 49.9% | 21.1% | 14.5% | 37.3% | 35.7% | 35.9%
CCc1ccc(Oc2c(-c3ccc(OCc4ccc(Cl)cc4)cc3O)n[nH]c2C(F)(F)F)cc1 | -2.85% (active) |  | 17.4% | 4.9% (active) | -5.05% (active) | 62.2% | 19.5% | 7.72% (active)
CCOC(=O)c1cnn2c3ccccc3n(S(=O)(=O)c3ccc(OC)cc3)c12 | 71.8% |  | 25.9% | 18.5% | 14.4% | 16.9% | 25.9% | 2.91% (active)
Cc1ccc(-c2nc3c(c(-c4ccccc4)nn3-c3ccccc3)c(-c3ccc(O)cc3)c2C#N)cc1 | 61.2% |  | 62.8% | 26.4% | 42.4% | 95.3% | 55.9% | 64.5%
Cc1c(C(=O)NCCCc2ccccc2)sc2ncc(-c3ccc(Br)cc3)n12 | 103% |  |  | 94.3% | 104% | 110% | 100% | 
CCS(=O)(=O)c1ncnc2nc[nH]c12 | 89.8% |  | 99.8% | 89.2% | 87.3% | 107% | 108% | 104%
COc1cc(CCCO)c(OC)c(OC)c1OC | 99.4% |  | 105% | 104% | 106% | 103% | 105% | 102%
Cc1ccc(-c2nc(N3CCN(CC(=O)Nc4ccc(Cl)cc4)CC3)c3ccccc3n2)cc1 | 80.2% |  |  | 77.5% | 89.9% | 82.4% | 92.4% | 96.4%
Cc1cccc2c(=O)c3c(sc12)c(NCc1ccccc1)nc1ccccc13 | 48.4% |  | 95.5% | 27.2% | 77% | 90.3% | 84.5% | 109%
CCCCn1c(=O)c(-c2cc(-c3ccc(Cl)cc3)nc(-c3ccc(Cl)cc3)c2)cc2cc(C)ccc21 | 95.8% |  | 99.6% | 97.6% | 99.8% | 105% | 102% | 104%
COC(=O)/C=C1\S/C(=N\Nc2ccc([N+](=O)[O-])cc2[N+](=O)[O-])N(C2CCCCC2)C1=O | 12.9% |  | 22.7% | 23.1% | 29.8% | 63.1% | 45.9% | 79%
Cc1cc2nc3cc(C)c(N)cc3[n+](-c3ccccc3)c2cc1N | 14% |  | 72.9% | 32.7% | 33.1% | 56.6% | 28% | 67.2%
CN1CCN(c2ccc(-c3ccc4ncc(C#N)c(Nc5ccc(F)c(Cl)c5)c4c3)cc2)CC1 | 60.7% |  | 21.5% | 51.4% | 18.2% | 48.6% | 57.2% | 21.6%
CCOC(=O)NCCc1ccccc1 | 106% |  | 99.2% | 99.1% | 108% | 90.3% | 108% | 108%
CC/C=C\C[C@@H](O)C/C=C1/C(=O)C=C[C@H]1C/C=C\CCCC(=O)OC | 15.6% |  | -15.9% (active) | 9.31% (active) | -47.1% (active) | -88.1% (active) | -58.2% (active) | 1.93% (active)
COc1ccc(CN2c3ccccc3Sc3ccccc32)c(F)c1 | 11.9% |  | 10.3% | 22.6% | 15.7% | 61.6% | 25.8% | -51% (active)
O=C1/C(=C/c2ccccc2[N+](=O)[O-])Oc2ccc(O)c(O)c21 | 39.8% |  | 28.5% | 21.2% | 21.6% | 57.9% | 37.5% | 
